Laboratory results taken from PubChem BioAssay AID1159580 (chemical genetic matrix, 2015).
Among all 5,500 compounds or so, about 2,000 (36%) were called active. Inconclusive results (about 18%) are left out. No stated cut-off is given here; in the data, active means normalized growth mostly below about 0.91 (no sharp cut-off); inconclusive means no clear call, values can overlap the other calls; inactive means mostly above about 0.92. The list shows a part of the results.

Assay: chemical genetic growth profiling, strain panel (AID 1159580);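 further: tested at 20 µM; growth read once vehicle control cultures reached saturation at 30 °C; 1 = growth at the plate median or of vehicle wells; lower values mean less growth of the strain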
Conditions: S. cerevisiae deletion strains, growth OD

Measured: normalized growth

NOCC(=O)O
inactive: locus YAL040C, strain CLN3, active compounds read low 0.96 | locus YCL061C, strain MRC1 (second series), active compounds read low 0.985 | locus YDR363W, strain ESC2, active compounds read low 1.01 | locus YER002W, strain NOP16, active compounds read low 0.997 | locus YGR229C, strain SMI1, active compounds read low 0.979 | locus YJR075W, strain HOC1, active compounds read low 1 | locus YNL128W, strain TEP1, active compounds read low 0.977 | locus YNL175C, strain NOP13, active compounds read low 1.01 | locus YNL197C, strain WHI3, active compounds read low 0.993 | locus YNL224C, strain SQS1, active compounds read low 1.04 | locus YNL322C, strain KRE1, active compounds read low 0.998 | locus YOR083W, strain WHI5 (second series), active compounds read low 0.993 | locus YPL055C, strain LGE1, active compounds read low 0.999
